CSC inhib: cancer stem cell inhibition; cancer stem cell-like cells viability, luminescence; inhibition, % at 7.5 µM; 300,000 tested, 1.1% active; AID 2717; in the data active = inhibition above about 75%; inconclusive = no clear call, values can overlap the other calls; tested in HMLE shEcad cells
Shn3 3UTR inh: reduces Shn3 3'UTR luciferase signal in osteoblasts | 360,000 tested, 0.52% active | AID 588674 | Clone20 osteoblast Shn3 3'UTR firefly luciferase, 24 h | inhibition, % at 12.5 µM;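 active = mean inhibition of at least 75% with every replicate also reaching 75%; inconclusive = mean inhibition at least 75% but some replicate below; inactive = mean inhibition below 75%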;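 note: 0% = median of neutral control wells and 100% = pilot-screen positive control compound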
Beta apoptosis: blocks beta cell apoptosis; INS-1E cytokine-induced death, ATP luminescence, 48 h; percent of positive-control rescue, neutral wells zero; 300,000 tested, 0.8% active; AID 435005; protection from apoptosis, % (test concentration not listed);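 active = Every replicate reaches about 75%, or at least half do and their mean reaches it too, limit read from the data; inconclusive = At least half of replicates reach the limit but their mean does not; inactive = Under half of replicates reach the limit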;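 note: 0% = cytokine-treated negative control wells and 100% = positive control rescue; higher means more ATP so stronger rescue from cytokine killing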
PfHsp90 yeast 2: inhibits growth of yeast expressing Plasmodium falciparum Hsp90. S. cerevisiae expressing PfHsp90, BacTiter-Glo ATP, 48 h; yeast lacking PDR1 and PDR3 efflux regulators. inhibition, % at 9.4 µM. 310,000 tested, 0.32% active;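 active = every replicate shows inhibition above about 80%, whatever the replicate mean, limit read from the data; inconclusive = mean inhibition reaches the set limit but some replicate falls short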;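 note: 0% = DMSO neutral controls and 100% = 20 µM radicicol positive controls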
Calb FLC: affects C. albicans growth with fluconazole; C. albicans CaCi-2 (fluconazole-resistant clinical isolate) + fluconazole, Alamar Blue growth, 48 h; growth inhibition, % (no concentration beside the values); 300,000 tested, 0.57% active; AID 1979;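 active = growth inhibition above about 58% in most replicates, limit read from the data, passing the limit was not always enough; inconclusive = exactly half the replicates above a set limit; inactive = most replicates below a set limit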;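 note: all wells also contain fluconazole at 8 µg/ml as a sub-toxic cotreatment; 0% = median of DMSO wells and 100% = median of geldanamycin control wells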
* hit, by the source's call; ? = inconclusive; . = not tested or not shown. Most compounds without a hit are left out; they make up all but 2.2% or so of the library.

SMILES | CSC inhib | Shn3 3UTR inh | Beta apoptosis | PfHsp90 yeast 2 | Calb FLC
CCn1nc(C)c(CNC(=O)c2ccc(OC3CCN(Cc4ccccn4)CC3)cc2)c1C | -5 | 65 | 79* | -1 | -4
CCOC(=O)c1c(C)oc2c1c1c(c3ccccc32)OCN(Cc2cccnc2)C1 | . | -120 | . | . | .
COc1cc(/C=C2/CC/C(=C/c3ccc(O)c(OC)c3)C2=O)ccc1O | 48 | -4 | 15 | -5 | -8
O=S1(=O)C=C(Sc2nnc(-c3ccccc3)o2)c2ccccc21 | 108* | 98* | 105* | 111* | 36
CC(=O)c1csc(CS(=O)(=O)c2ccccn2)n1 | -5 | 0 | -7 | -2 | -7
Cc1cccc(CSC(=N)N)c1 | -11 | 4 | -8 | 6 | -8
Nc1ccccc1C(=O)C[C@H](N)C(=O)O | . | 4 | . | 1 | .
COc1cccc([C@@H]2Oc3ccc(OC)cc3C(=O)[C@H]2O)c1 | 11 | -69 | 20 | 18 | 4
O=C(N/N=C\c1ccc([N+](=O)[O-])s1)c1cncc(Br)c1 | 63 | 4 | 84* | 3 | 108*
O=C(O)c1ccc(-n2ncc(Cl)c(Cl)c2=O)cc1 | . | 57 | . | . | .
CN(CC(=O)Nc1c(Cl)cccc1Cl)C(=O)c1ccc2nc[nH]c2c1 | -2 | 5 | -2 | 12 | 7
OCC1OC(n2ccc3c(NO)ncnc32)C(O)C1O (stereo not given) | . | 99* | . | -5 | .
Cc1cccc(NC(=O)CSCC(=O)Nc2ccccc2C(=O)NC2CC2)c1 | 2 | -3 | 9 | -13 | 0
Nc1c(C(=O)c2ccccc2)sc2nsc(SCCN3CCCC3)c12 | 89* | -51 | -10 | 42 | -21
O=C(Nc1ccc2nc3n(c(=O)c2c1)CCCCC3)c1c(F)ccc([N+](=O)[O-])c1F | 116* | 99* | 105* | 19 | -7
COc1ccc(N(CC(=O)NCc2cccs2)S(=O)(=O)c2cccc(C)c2)cc1 | . | -3 | . | 24 | .
Cc1cc(S(=O)(=O)c2ccc([N+](=O)[O-])cn2)ccc1Br | 98* | 98* | 17 | 69 | -32
O=[N+]([O-])c1cnc(Sc2ccncn2)c([N+](=O)[O-])c1 | . | 3 | . | . | .
O=[N+]([O-])c1ccc(N/N=C/c2sc(N3CCOCC3)nc2-c2ccccc2)c(S(=O)(=O)Nc2ccccc2Cl)c1 | . | 87* | . | 6 | .
N#CCc1ccc(NC(=O)/C=C/c2ccc([N+](=O)[O-])o2)cc1 | . | 64 | . | 2 | 97*
c1ccc(CSc2ccc(-c3ccccn3)nn2)cc1 | 86* | -21 | 87* | -5 | 1
O=[N+]([O-])/C=C/c1cn(Cc2ccc(Cl)cc2)c2ccccc12 | 99* | 89* | 0 | ? | 10
CCCCN(C=O)c1c(CC)nc2ccc(C(=O)NCCCN3CCCC3=O)cn12 | . | -7 | . | . | .
Cc1c(C(=O)N(Cc2cccc(Br)c2)C2CCS(=O)(=O)C2)oc2ccccc12 (stereo not given) | -4 | 86* | 12 | -16 | 29
Cc1cc(N2O[C@]34C=C[C@]25C[C@@H](O)CC[C@]5(C)C3CC[C@]2(C)[C@@H]([C@H](C)/C=C/[C@H](C)C(C)C)CC[C@H]24)no1 (stereo not given in full) | . | -9 | . | -18 | .
SMILES | CSC inhib | Shn3 3UTR inh | Beta apoptosis | PfHsp90 yeast 2 | Calb FLC
CCC(=O)c1cn(CC(=O)Nc2ccccc2Cl)c2ccccc12 | 3 | 89* | 0 | 13 | -1
COC(=O)N/N=C/c1cc(Br)ccc1O | 1 | 15 | 2 | -35 | -5
CCCN(CC(=O)Nc1ccc(F)c(F)c1F)C(=O)CN1C(=O)NC2(CCCCC2)C1=O | . | 69 | . | -2 | .
Cc1ccc(S(=O)(=O)c2nc(S(C)(=O)=O)sc2N2CCC(C)CC2)cc1 | -9 | 1 | -9 | -8 | -1
N#C/C(=C\c1ccc([N+](=O)[O-])o1)C(=O)Nc1ccc(F)cc1 | 13 | 0 | -1 | 106* | 1
COc1ccc(-n2c(SCC(=O)Nc3cc(C)on3)nc3c(c2=O)SC(C)C3)cc1 (stereo not given) | . | 0 | . | . | .
CC(C)C[C@H](NC(=O)c1[nH]cnc1C(=O)N[C@H](C)c1ccccc1)C(=O)OC(C)(C)C | 45 | 31 | 27 | . | 14
COc1ccc(-c2sc3ccccc3c2-c2ccc(OCCN(C)C)cc2)cc1 | 142* | 51 | 76* | 41 | .
CCc1ccc(N(CC(=O)Nc2nc3ccc(C)cc3s2)S(=O)(=O)c2c(C)noc2C)cc1 | 106* | 2 | . | -17 | 4
CN(C)c1ccc(/C=C/c2cccc[n+]2[O-])cc1 | -8 | -28 | -13 | -3 | 4
CCCCN1C(=O)/C(=C2\SC(N3CCCCC3)=NC2=O)c2ccccc21 | 42 | -39 | 80* | -33 | -9
CCOC(=O)C1(Cc2cccc(OC)c2)CCN(C/C=C/c2ccc(OC)cc2)CC1 | 29 | 88* | 20 | 1 | 1
CS(=O)(=O)Nc1ccccc1C(=O)Nc1cc(Cl)cc(Cl)c1 | 59 | 54 | 64 | 4 | 51
Cc1ccc([C@H]2C(C(=O)O)=CC[C@@H](c3cccc(Cl)c3)N2S(=O)(=O)c2ccc(C)cc2)cc1 | . | -3 | . | -18 | .
COC(=O)[C@@]12CCCCN1[C@H](c1ccc(-c3cccc(Cl)c3)cc1)[C@@H]1C(=O)N(C)C(=O)[C@@H]12 | . | 16 | 9 | -2 | .
COc1cc(Br)c(/C=C/c2ccc3cccc(O)c3n2)cc1OC | 17 | -11 | 9 | -9 | -2
CC(C)Oc1ccc(CNC(=O)CC(c2ccccc2)c2cc(Cl)ccc2O)cc1 (stereo not given) | 97* | 1 | 15 | -24 | 31
CCOc1ccc(Nc2cc(C)nc(-n3nc(C)cc3C)n2)cc1 | 57 | 25 | 91* | -1 | 26
C/C(=N\Nc1cc(-c2ccccc2)nc(-c2ccc(Br)cc2)n1)c1cccc(N)c1 | 46 | 41 | 6 | . | 5
CCOC(=O)c1c(-c2ccc(-c3ccccc3)cc2)csc1NC(=O)CNCCN(C)C | 99* | 50 | 55 | 5 | 4
CC(C)(C)C(=O)N1CCN(c2ccc(NC(=O)c3ccc([N+](=O)[O-])o3)cc2)CC1 | 1 | 93* | -19 | -80 | 0
CCOC(=O)c1c(NC(=O)C2Cc3ccccc3C(=O)O2)sc2c1CCCC2 (stereo not given) | -10 | 23 | 3 | -2 | 104*
COCCNCc1cc(C)n(-c2cc(S(=O)(=O)N3CCOCC3)ccc2N2CCCC2)c1C | . | -2 | . | 3 | .
CCCCc1ccc(/C(C)=N/Nc2cc(N3CCOCC3)nc(C)n2)cc1 | 80* | -11 | 13 | 9 | 5
COc1ccc(C2CC(c3cccs3)=NN2C(=O)CSc2nc3c(cnn3-c3ccccc3)c(=O)[nH]2)cc1 (stereo not given) | 70 | 8 | 3 | 5 | 9
CNC(C)C(=O)NC(C(=O)N1CCCC1C(=O)NNc1ccccc1)C(C)C (stereo not given) | 98* | -6 | 5 | 0 | .
O=[N+]([O-])CC(c1ccccc1)c1c[nH]c2ccccc12 (stereo not given) | 69 | 13 | 2 | . | 0
COc1ccc(-c2nnc(SCC(=O)Oc3ccc(C)cc3)o2)cc1 | 7 | -10 | -3 | 105* | 8

Screening results from PubChem.
